Screens: PubChem BioAssay, National Center for Advancing Translational Sciences (NCATS)
ALDH1A1 block: blocks purified human ALDH1A1 activity. P00352. Purified ALDH1A1, NADH fluorescence, propionaldehyde substrate. Potency, µM (series often up to 75.3 µM), actives largely listed as inhibitors. actives 7.3% (n = 220,000). AID 1030; active = well fitted inhibition curve with a large enough effect, not every such curve was filed as active; inconclusive = small, poorly fitted or top-dose-only effect, or another doubt; inactive = no such curve, though single readings can be large or run the other way
PNC inhibitor: blocks assembly of the perinucleolar compartment | AID 2417 | activity change (PNC), negative = inhibition, % at 10 µM | actives 3.1% (n = 140,000) | PC3M PTB-GFP, PNC prevalence imaging, 16 h; hits give low values;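 active = readout at or below -70, meaning at least 70% loss of cells showing the perinucleolar compartment, a nuclear body marking cancer cells; inconclusive = readout between -30 and a set limit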
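PC3M cells stably expressing PTB-GFP, 750–1000 cells/well, treated 16 h at 37 °C with compound (23 nl of library stock), in duplicate. After paraformaldehyde fixation and Hoechst stain, imaged at 20x; PNC prevalence scored by image analysis.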
HPGD inh: inhibitors of human 15-hydroxyprostaglandin dehydrogenase (HPGD) | P15428 | purified HPGD, NADH fluorescence kinetic, PGE2 substrate | Potency, µM, hits mostly inhibitors | actives 4.3% (n = 150,000); active = well fitted inhibition curve with a large enough effect, not every such curve was filed as active; inconclusive = small, poorly fitted or top-dose-only effect, or another doubt; inactive = no such curve, though single readings can be large or run the other way
Target sequence (P15428 whole entry, looked up): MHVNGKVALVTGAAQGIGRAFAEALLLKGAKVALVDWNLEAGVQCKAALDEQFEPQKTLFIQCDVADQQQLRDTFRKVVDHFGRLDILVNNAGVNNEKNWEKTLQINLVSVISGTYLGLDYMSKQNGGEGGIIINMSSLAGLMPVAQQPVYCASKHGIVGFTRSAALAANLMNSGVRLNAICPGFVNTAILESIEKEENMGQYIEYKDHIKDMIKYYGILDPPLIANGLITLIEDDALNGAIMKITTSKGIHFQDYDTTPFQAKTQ
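NADH formation kinetics: reaction with 30 uM PGE2 and 1 mM NAD+ (final), 20 nM enzyme, Tris-HCl pH 8 with Tween 20, after 15 min compound preincubation at room temperature. Fluorescence change, last versus first of five reads.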
RGS12 GoLoco inh: blocks human Gai1 binding to RGS12 GoLoco peptide, red readout | P63096 | Gai1:RGS12 GoLoco peptide FP, rhodamine, 10 min | Potency, µM (doses to about 61.6 µM), hits mostly inhibitors | actives 0.44% (n = 230,000) | AID 880; active = well fitted inhibition curve with a large enough effect, not every such curve was filed as active; inactive = no such curve, though single readings can be large or run the other way; also: nearly all actives have a fitted effect of over 30% in size
HTT ATP protect: cytoprotection in Huntington HTT-Q103 PC12 cell model. PC12 HTT-Q103 induced, cytoprotection, ATP luminescence, 40 h. actives 0.14% (n = 230,000). AID 1471. Potency, µM (titrated, usually from 56.4 µM), hits mostly activators; also: nearly all actives have a fitted effect of over 45% in size
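PC12 cells stably carrying ecdysone-inducible Htt exon 1 (Q103)–GFP were induced with 100 nM tebufenozide (final) alongside library compounds in a dose series. Cytoprotection was scored as retained ATP by ATPlite luminescence.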
HTT aggregate: mutant huntingtin aggregation inhibition | actives 1.1% (n = 220,000) | Potency, µM (top dose mostly 46.1 µM), most hits filed as inhibitors | PC12 HttQ103-GFP aggregates, Acumen cytometry, 40 h; also: nearly all actives have a fitted effect of over 60% in size
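Multiplexed with ATP-based cell death, this channel scores GFP aggregates in PC12 cells expressing inducible HTTex1-Q103-GFP. Induction used 100 nM tebufenozide; compounds were tested in concentration series.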
Of the large screens only hits and unclear results are named; the others gave an inactive call. In the library only some 11% were active in any assay of this set; here they are far more common. Unless noted, calls follow the shape of the dose curve; as a rule, active = well fitted curve in the direction sought with a large enough effect; inconclusive = small, poorly fitted or top-dose-only effect, or another doubt; inactive = no such curve, though single readings can be large; an effect the other way counts as inactive or inconclusive.

Cc1ccc(-n2c(=O)c3sccc3n(Cc3cc(=O)n4cc(Cl)ccc4n3)c2=O)cc1F	PNC inhibitor -82.9, HPGD inh inconclusive
Cc1cc(C)c(C)c(OCC(=O)NCC2CCCO2)c1 (configuration not stated)	PNC inhibitor -90, HPGD inh inconclusive
CC(=O)OC1CSC2c3ccccc3C(=O)N2Cc2sccc21 (configuration not stated)	none (no result: PNC inhibitor, HPGD inh)
CC(=O)c1ccc2c3c(ccc(O)c13)CC2	ALDH1A1 block inconclusive, PNC inhibitor inconclusive, HPGD inh 14µM
NCC(O)(CS(=O)(=O)O)c1ccc(Cl)cc1 (configuration not stated)	none (no result: PNC inhibitor, HTT ATP protect, HTT aggregate)
NNC(=S)Nc1ccc(C(F)(F)F)cc1Cl	ALDH1A1 block inconclusive (no result: PNC inhibitor, HPGD inh)
COc1ccc(CCC(=O)NCCc2cn3c(C)csc3n2)cc1	ALDH1A1 block 18µM
Cc1ccc(C(=O)NCC2CCCO2)cc1N1CCCC1=O (configuration not stated)	HPGD inh 11µM
CCn1cc(C(=O)NCCOC)c(=O)c2ccc(C)nc21	ALDH1A1 block 11µM
CC(C)(C)c1ccc(Oc2ncccc2NC(=O)c2cccs2)cc1	none (no result: PNC inhibitor, HPGD inh)
Cc1cccc(NC(=S)NNc2ncc(C(F)(F)F)cc2Cl)c1	ALDH1A1 block 28µM, HTT aggregate inconclusive
O=C(O)c1ccc(-n2nc(C(F)(F)F)c3c2-c2ccoc2CC3)cc1	HPGD inh 22µM
O=C(CN(CCc1ccccc1)C(=O)CN1C(=O)COc2ccccc21)NCc1ccco1	ALDH1A1 block 8.91µM
O=S(=O)(NNc1ccc(Cl)nn1)c1ccc(F)cc1	ALDH1A1 block 28.2µM, PNC inhibitor -87.9, HPGD inh 3.55µM, HTT aggregate inconclusive
COc1ccccc1/C(C)=N/NC(=S)NCc1ccccc1	none (no result: PNC inhibitor, HPGD inh)
COC(=O)CSc1ncnc2c1sc1nc3c(cc12)COC(C)(C)C3	ALDH1A1 block 1.41µM (no result: PNC inhibitor, HPGD inh)
O=C(CCCn1c(=O)[nH]c2cc(Cl)ccc2c1=O)NC1CCCCCCC1	none
Cc1cc(C)c2c(N)c(-c3nc4ccccc4[nH]3)sc2n1	HTT aggregate inconclusive
CCOC(=O)N1CCN(C(=O)Nc2ccc3nc(C)sc3c2)CC1	ALDH1A1 block inconclusive
CC1=CC(=O)CC(C)(C)[C@@]1(O)/C=C\C(C)=C\C(=O)O	none (no result: ALDH1A1 block, PNC inhibitor, HPGD inh, RGS12 GoLoco inh, HTT aggregate)
COC(C1CCCCC1)C(C)C(OCc1cccc(Br)c1)C(C)CO (configuration not stated)	none (no result: PNC inhibitor, HPGD inh, RGS12 GoLoco inh, HTT aggregate)
CC1Oc2ccccc2C=C1/C=N\NC(=O)c1cccnc1 (configuration not stated)	none (no result: ALDH1A1 block, PNC inhibitor, HPGD inh)
CCNC(=S)N1CCc2ccccc2C1	none (no result: PNC inhibitor, HPGD inh)
O=C1CN(C(=O)c2ccc(Br)o2)C(c2ccccc2)c2cc(Br)ccc2N1 (configuration not stated)	ALDH1A1 block 22µM
CCS(=O)(=O)n1nc(-c2ccco2)nc1SC	ALDH1A1 block 22.4µM, HPGD inh 8.91µM
CCc1ccc(-c2nc(CN3CCC(C(=O)NCc4ccccc4OC)CC3)c(C)o2)cc1	ALDH1A1 block inconclusive, PNC inhibitor -98, HTT aggregate inconclusive
Cc1cc(C(=O)CN2C(=O)NC3(CCCc4sccc43)C2=O)c(C)n1-c1ccccc1 (configuration not stated)	ALDH1A1 block 28µM, HTT aggregate 22µM (no result: HTT ATP protect)
CN1/C(=C\C(=O)c2cccs2)Sc2ccccc21	PNC inhibitor inconclusive, HTT aggregate 16µM (no result: HPGD inh, RGS12 GoLoco inh)
